From ChEMBL document CHEMBL1961873, “Compounds: GSK PKIS; Assays: Nanosyn kinase panel” (2012)

Legend:
[1] = molecular target: Rho-associated protein kinase 1 (Homo sapiens) (UniProt Q13464); conditions: at 1 µM;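 also: reported values are mean percent inhibition of ROCK1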
[2] = molecular target: Rho-associated protein kinase 2 (Homo sapiens) (UniProt O75116); conditions: at 0.1 µM
[3] = molecular target: Rho-associated protein kinase 2 (Homo sapiens) (UniProt O75116); conditions: at 1 µM
[4] = molecular target: Ribosomal protein S6 kinase alpha-1 (Homo sapiens) (UniProt Q15418); conditions: at 0.1 µM
Sequence of Ribosomal protein S6 kinase alpha-1 (Homo sapiens) (Q15418 whole entry): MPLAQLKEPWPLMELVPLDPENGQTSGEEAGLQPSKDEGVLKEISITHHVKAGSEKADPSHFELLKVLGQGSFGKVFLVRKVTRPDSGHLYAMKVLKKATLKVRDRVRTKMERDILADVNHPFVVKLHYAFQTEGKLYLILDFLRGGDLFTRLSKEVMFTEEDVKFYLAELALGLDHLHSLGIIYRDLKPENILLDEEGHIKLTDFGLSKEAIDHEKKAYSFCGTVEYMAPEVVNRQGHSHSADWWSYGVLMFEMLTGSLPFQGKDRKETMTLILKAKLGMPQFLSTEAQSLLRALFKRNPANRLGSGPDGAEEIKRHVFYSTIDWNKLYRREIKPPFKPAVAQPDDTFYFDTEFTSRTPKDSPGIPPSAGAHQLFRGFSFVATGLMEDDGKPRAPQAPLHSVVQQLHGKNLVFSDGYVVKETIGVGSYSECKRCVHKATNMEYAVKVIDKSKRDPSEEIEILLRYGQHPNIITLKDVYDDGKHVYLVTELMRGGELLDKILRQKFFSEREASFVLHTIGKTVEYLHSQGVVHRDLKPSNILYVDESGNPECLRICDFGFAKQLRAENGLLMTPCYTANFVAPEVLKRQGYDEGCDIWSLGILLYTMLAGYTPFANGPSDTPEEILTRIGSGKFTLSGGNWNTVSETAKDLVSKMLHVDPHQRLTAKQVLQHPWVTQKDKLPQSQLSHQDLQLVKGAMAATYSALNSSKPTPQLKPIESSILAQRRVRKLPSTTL

[5] = molecular target: Ribosomal protein S6 kinase alpha-1 (Homo sapiens) (UniProt Q15418); conditions: at 1 µM
[6] = molecular target: Ribosomal protein S6 kinase alpha-3 (Homo sapiens) (UniProt P51812); conditions: at 0.1 µM
Sequence of Ribosomal protein S6 kinase alpha-3 (Homo sapiens) (P51812 whole entry): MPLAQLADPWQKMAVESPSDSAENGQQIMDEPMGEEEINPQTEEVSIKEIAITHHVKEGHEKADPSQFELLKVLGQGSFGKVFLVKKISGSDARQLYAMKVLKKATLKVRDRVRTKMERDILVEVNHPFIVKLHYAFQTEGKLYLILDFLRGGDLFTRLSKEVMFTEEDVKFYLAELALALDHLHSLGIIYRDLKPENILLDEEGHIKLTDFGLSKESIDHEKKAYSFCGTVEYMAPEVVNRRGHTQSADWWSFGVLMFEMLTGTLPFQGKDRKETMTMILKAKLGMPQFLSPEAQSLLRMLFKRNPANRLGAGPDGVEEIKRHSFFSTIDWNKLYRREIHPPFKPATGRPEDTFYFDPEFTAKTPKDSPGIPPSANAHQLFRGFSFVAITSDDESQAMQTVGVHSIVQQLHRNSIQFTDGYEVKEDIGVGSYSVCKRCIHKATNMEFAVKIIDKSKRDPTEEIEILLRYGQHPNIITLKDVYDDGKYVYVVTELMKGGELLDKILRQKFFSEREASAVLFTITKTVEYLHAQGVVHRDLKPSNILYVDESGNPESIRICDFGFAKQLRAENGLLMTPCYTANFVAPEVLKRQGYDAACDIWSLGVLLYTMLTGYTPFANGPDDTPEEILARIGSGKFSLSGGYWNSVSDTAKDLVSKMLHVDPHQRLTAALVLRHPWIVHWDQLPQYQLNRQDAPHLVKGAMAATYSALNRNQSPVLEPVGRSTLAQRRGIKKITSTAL

[7] = molecular target: Ribosomal protein S6 kinase alpha-3 (Homo sapiens) (UniProt P51812); conditions: at 1 µM
[8] = molecular target: Ribosomal protein S6 kinase alpha-2 (Homo sapiens) (UniProt Q15349); conditions: at 0.1 µM
Sequence of Ribosomal protein S6 kinase alpha-2 (Homo sapiens) (Q15349 whole entry): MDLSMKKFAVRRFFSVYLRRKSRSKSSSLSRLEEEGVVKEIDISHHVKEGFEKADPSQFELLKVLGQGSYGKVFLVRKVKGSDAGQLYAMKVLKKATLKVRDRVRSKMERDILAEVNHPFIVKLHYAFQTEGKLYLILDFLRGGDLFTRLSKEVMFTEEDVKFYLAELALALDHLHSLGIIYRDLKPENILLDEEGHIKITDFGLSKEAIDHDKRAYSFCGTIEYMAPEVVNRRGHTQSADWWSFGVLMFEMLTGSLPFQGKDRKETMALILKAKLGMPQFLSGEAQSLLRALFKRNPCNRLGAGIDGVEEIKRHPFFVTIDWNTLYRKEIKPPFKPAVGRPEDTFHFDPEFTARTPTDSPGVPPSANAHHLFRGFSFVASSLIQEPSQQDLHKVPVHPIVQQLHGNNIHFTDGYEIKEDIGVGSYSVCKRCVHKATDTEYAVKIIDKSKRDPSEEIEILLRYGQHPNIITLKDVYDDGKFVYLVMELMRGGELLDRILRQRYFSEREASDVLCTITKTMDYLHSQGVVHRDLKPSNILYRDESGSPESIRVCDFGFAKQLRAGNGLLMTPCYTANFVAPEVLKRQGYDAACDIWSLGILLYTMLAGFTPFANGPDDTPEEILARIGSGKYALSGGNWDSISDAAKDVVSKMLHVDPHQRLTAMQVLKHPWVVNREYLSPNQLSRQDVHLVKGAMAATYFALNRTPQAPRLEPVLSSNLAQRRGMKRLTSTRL

[9] = molecular target: Ribosomal protein S6 kinase alpha-2 (Homo sapiens) (UniProt Q15349); conditions: at 1 µM
[10] = molecular target: Ribosomal protein S6 kinase alpha-6 (Homo sapiens) (UniProt Q9UK32); conditions: at 0.1 µM
[11] = molecular target: Ribosomal protein S6 kinase alpha-6 (Homo sapiens) (UniProt Q9UK32); conditions: at 1 µM
[12] = molecular target: T1, Serine/threonine-protein kinase Sgk1 (Homo sapiens) (UniProt O00141); conditions: at 0.1 µM
T1 sequence (whole entry): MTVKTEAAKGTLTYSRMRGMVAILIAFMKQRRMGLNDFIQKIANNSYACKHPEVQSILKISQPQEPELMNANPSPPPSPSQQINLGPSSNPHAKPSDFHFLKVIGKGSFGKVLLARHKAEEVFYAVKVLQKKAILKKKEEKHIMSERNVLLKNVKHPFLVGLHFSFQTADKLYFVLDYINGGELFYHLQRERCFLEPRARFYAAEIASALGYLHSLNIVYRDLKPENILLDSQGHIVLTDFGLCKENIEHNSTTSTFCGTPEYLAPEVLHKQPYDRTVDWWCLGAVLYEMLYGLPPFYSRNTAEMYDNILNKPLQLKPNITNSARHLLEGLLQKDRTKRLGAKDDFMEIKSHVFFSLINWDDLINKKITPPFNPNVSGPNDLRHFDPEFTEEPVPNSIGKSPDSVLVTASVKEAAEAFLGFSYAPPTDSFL

[13] = molecular target: T1, Serine/threonine-protein kinase Sgk1 (Homo sapiens); conditions: at 1 µM
[14] = molecular target: T2, Serine/threonine-protein kinase Sgk2 (Homo sapiens) (UniProt Q9HBY8); conditions: at 0.1 µM
T2 sequence (whole entry): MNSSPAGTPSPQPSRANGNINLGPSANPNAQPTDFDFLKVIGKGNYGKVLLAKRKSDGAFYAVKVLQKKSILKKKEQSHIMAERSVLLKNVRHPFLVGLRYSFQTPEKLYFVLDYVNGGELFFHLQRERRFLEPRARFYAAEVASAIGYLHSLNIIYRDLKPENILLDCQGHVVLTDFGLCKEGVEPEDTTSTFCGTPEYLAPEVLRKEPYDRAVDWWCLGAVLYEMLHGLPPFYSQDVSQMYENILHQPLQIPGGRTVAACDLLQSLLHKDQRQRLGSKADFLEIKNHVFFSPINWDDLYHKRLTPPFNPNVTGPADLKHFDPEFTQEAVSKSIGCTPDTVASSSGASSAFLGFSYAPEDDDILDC

[15] = molecular target: T2, Serine/threonine-protein kinase Sgk2 (Homo sapiens); conditions: at 1 µM
[16] = molecular target: T3, Serine/threonine-protein kinase Sgk3 (Homo sapiens) (UniProt Q96BR1); conditions: at 0.1 µM
T3 sequence (whole entry): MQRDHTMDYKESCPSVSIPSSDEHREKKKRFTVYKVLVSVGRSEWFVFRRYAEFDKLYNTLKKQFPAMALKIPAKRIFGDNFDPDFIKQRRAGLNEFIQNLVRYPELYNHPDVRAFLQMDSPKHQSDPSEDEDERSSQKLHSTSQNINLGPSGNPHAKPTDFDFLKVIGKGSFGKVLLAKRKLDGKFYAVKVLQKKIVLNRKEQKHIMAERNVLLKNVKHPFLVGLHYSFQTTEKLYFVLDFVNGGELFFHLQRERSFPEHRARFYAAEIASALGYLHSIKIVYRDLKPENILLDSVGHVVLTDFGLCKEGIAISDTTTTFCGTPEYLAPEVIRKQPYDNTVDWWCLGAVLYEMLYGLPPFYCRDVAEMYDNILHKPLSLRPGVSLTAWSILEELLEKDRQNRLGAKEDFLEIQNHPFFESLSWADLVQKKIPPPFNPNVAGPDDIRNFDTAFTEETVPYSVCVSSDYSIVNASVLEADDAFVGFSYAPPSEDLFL

[17] = molecular target: T3, Serine/threonine-protein kinase Sgk3 (Homo sapiens); conditions: at 1 µM
[18] = molecular target: 5'-AMP-activated protein kinase catalytic subunit alpha-1 (Homo sapiens) (UniProt Q13131); conditions: at 0.1 µM
Sequence of 5'-AMP-activated protein kinase catalytic subunit alpha-1 (Homo sapiens) (Q13131 whole entry, looked up): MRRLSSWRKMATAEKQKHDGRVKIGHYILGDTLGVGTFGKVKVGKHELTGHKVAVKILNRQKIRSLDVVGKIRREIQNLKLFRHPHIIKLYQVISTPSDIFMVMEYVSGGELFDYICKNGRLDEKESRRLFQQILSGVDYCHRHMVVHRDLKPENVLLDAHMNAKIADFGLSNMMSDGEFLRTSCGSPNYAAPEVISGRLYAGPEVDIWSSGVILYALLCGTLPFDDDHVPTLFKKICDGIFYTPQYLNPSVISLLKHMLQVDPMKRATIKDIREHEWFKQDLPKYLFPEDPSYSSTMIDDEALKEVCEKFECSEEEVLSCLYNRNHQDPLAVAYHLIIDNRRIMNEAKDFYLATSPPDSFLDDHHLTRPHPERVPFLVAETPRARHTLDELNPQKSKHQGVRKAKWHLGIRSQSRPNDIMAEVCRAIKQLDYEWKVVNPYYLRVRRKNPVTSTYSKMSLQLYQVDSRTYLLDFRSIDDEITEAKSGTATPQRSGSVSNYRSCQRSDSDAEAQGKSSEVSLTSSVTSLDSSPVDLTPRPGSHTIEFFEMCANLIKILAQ

[19] = molecular target: 5'-AMP-activated protein kinase catalytic subunit alpha-1 (Homo sapiens) (UniProt Q13131); conditions: at 1 µM
[20] = molecular target: 5'-AMP-activated protein kinase catalytic subunit alpha-2 (Homo sapiens) (UniProt P54646); conditions: at 0.1 µM;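 also: mean inhibition measured on the AMPK complex of alpha2, beta1 and gamma1 subunits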
Sequence of 5'-AMP-activated protein kinase catalytic subunit alpha-2 (Homo sapiens) (P54646 whole entry, looked up): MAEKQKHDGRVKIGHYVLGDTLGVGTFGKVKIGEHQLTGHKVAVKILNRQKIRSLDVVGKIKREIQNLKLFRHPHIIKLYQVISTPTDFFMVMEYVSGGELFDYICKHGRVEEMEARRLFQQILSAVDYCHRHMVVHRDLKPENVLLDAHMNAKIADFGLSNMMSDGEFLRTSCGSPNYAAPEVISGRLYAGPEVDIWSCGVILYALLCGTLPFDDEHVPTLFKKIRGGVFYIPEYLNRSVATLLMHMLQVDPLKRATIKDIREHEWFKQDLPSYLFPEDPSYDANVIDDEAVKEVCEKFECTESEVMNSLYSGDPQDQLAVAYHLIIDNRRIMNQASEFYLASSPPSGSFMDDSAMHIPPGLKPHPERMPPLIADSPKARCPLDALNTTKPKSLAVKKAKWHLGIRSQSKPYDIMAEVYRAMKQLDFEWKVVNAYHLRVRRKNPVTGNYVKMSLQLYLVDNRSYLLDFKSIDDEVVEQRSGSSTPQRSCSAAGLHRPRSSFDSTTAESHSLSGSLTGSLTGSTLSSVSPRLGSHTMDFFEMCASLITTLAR

Sequence of Rho-associated protein kinase 2 (Homo sapiens) (O75116 whole entry, looked up): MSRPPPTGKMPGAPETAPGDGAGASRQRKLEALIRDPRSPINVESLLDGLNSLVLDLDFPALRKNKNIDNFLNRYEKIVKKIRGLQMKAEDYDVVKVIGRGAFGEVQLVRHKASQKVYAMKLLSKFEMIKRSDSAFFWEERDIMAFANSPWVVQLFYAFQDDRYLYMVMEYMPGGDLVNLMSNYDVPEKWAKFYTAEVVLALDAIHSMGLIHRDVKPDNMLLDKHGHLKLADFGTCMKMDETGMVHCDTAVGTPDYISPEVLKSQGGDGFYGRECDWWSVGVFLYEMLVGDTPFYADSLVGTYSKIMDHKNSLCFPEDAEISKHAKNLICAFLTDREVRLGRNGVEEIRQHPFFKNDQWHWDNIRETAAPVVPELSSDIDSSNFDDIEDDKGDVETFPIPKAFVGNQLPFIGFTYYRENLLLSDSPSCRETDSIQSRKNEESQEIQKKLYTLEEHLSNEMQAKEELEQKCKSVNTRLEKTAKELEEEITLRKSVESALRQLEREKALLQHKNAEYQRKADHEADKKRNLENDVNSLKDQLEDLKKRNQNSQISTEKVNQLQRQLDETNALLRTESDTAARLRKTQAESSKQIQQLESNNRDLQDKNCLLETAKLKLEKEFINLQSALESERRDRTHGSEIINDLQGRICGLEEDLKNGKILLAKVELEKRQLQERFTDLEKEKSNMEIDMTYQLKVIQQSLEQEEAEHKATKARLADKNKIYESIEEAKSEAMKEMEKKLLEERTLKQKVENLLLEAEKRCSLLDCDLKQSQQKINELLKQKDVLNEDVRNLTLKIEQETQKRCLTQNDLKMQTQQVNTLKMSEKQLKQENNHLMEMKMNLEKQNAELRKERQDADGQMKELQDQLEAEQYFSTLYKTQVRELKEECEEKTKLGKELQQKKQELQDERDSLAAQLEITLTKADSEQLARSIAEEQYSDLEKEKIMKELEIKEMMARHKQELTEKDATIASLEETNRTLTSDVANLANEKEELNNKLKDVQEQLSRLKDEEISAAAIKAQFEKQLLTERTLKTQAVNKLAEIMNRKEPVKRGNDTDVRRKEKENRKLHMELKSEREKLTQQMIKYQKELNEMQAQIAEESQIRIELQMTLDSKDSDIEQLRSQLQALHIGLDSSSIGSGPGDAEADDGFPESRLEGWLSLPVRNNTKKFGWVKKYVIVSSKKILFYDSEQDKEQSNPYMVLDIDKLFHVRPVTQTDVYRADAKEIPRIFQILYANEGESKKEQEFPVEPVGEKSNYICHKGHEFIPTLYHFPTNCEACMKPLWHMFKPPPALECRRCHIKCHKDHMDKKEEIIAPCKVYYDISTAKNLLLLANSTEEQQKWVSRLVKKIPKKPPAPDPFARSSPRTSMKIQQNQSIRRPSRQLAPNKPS

SMILES | inhibition [1] | inhibition [2] | inhibition [3] | inhibition [4] | inhibition [5] | inhibition [6] | inhibition [7] | inhibition [8] | inhibition [9] | inhibition [10] | inhibition [11] | inhibition [12] | inhibition [13] | inhibition [14] | inhibition [15] | inhibition [16] | inhibition [17] | inhibition [18] | inhibition [19] | inhibition [20]
O=C1Nc2ccccc2/C1=C/Nc1ccc(-n2cncn2)cc1 | 1.71% | 3.63% | 7.17% | 2.06% | 10.9% | 2.37% | 8.64% | 3.38% | 14.2% | 3.31% | 11.4% | 5.81% | 29.2% | 3.56% | 10.9% | 4.57% | 8.06% | 5.93% | 19.3% | 3.9%
Nc1nccc(-c2c(-c3ccc(F)cc3)ncn2C2CCC(O)CC2)n1 (stereo not given) | 0.73% | -1.47% | -1.96% | -0.24% | 2.78% | -0.92% | -0.98% | -0.62% | 0.59% | -0.21% | 3.39% | -2.26% | -1.85% | -3.55% | 7.09% | 0.34% | 1.61% | 3.45% | 0.93% | 0.71%
Fc1ccc(-c2ncn(C3CCNCC3)c2-c2ccnc(Oc3ccc4c(c3)OCO4)n2)cc1 | 5.2% | 4.88% | 8.46% | 1.84% | 3.67% | -0.4% | 2.18% | 2.81% | 4.39% | 0.63% | 3.03% | 3.72% | 3.6% | 2.63% | 3.07% | 6.26% | 4.11% | 2.72% | 3.99% | 3.86%
COc1ccc(-c2ccc3c(NC(=O)C4CC4)n[nH]c3n2)cc1 | -0.75% | 1.6% | 3.71% | 0.22% | 2.59% | 1.62% | 3% | 1.1% | 1.69% | 0.83% | 0.85% | 1.6% | 6% | 1.24% | 3.76% | 2.58% | 3.92% | 1.15% | 2.02% | 0.53%
CN(C)CCOc1ccc(-c2cc(-c3ccc4c(c3)CCC4=NO)c(-c3ccncc3)o2)cc1 | -1.5% | -2.12% | -0.39% | -0.55% | -1.02% | -0.48% | -0.08% | -0.08% | 0.83% | -0.45% | -1.99% | 1.28% | 0.73% | -2.26% | 2.64% | 1.69% | -4.66% | -1.39% | -0.8% | 0.73%
COc1cccc(-n2cnc3c(N/N=C/c4ccncc4)ncnc32)c1 | 1.07% | 3.27% | 6.91% | 2.62% | 4.66% | 2.12% | 4.76% | -0.37% | 0.82% | -0.06% | 1.9% | 1.3% | 4.05% | 1.67% | 2.41% | 3.19% | 3.83% | 1.05% | 3.79% | -1.1%
NS(=O)(=O)c1ccc(N/N=C2\C(=O)Nc3ccc(C(=O)NCCCn4ccnc4)cc32)cc1 | 8.77% | 5.67% | 25.4% | 2.58% | 7.85% | 2.08% | 9.61% | 3.97% | 12.8% | 3.05% | 13% | 5.02% | 14.6% | 2.07% | 7.54% | 3.25% | 6.44% | 18% | 64.4% | 5.78%
CS(=O)(=O)CCNCc1cc(-c2cc3c(Nc4ccc(OCc5cccc(F)c5)c(Cl)c4)ncnc3s2)cs1 | 4.5% | 3.92% | 5.77% | -0.03% | 1.94% | 1.24% | 1.57% | 3.28% | 2.95% | 0.77% | 2.5% | 2.39% | 1.38% | 5.74% | 2.6% | 3.92% | 6.65% | 2.39% | 3.88% | 5.96%
CN(c1ccc(NC(=O)Nc2c(Cl)cccc2Cl)cc1)c1ccnc(Nc2cccc(CS(C)(=O)=O)c2)n1 | 2.01% | 3.46% | 9.15% | 2.34% | 4.66% | 2.08% | 3.81% | -2.19% | 1.78% | 0.45% | 1.06% | 1.73% | 7.64% | 5.92% | 22.8% | 3.73% | 4.02% | 2.22% | 3.05% | -0.21%
CCc1nccc2c1nc(-c1nonc1N)n2CC | 11.5% | 1.91% | 17% | 5.37% | 35.2% | 2.22% | 15.6% | 3.79% | 26.9% | -0.93% | 0.92% | 0.21% | 3.23% | 0.23% | 9.51% | 2.62% | 7.73% | 1% | -1.23% | -1.43%
Cc1ccc(C(=O)NC2CCC2)cc1-c1ccc(C(=O)NCC2CC2)cc1 | 1.32% | 1.03% | -0.46% | 1.52% | 1.45% | 0.97% | 1.47% | 1.58% | 2.68% | 1.63% | 1.08% | 2.17% | 2.8% | 0.49% | -2.52% | 0.54% | 1.57% | 1.41% | 1.46% | 1.35%
Cc1ccc(NC(=O)c2ccoc2)cc1-c1ccc(C(=O)NCC2CC2)cc1 | -0.4% | 0.78% | -1.14% | 1.06% | 0.4% | -0.62% | 0.11% | 2% | 1.72% | -0.1% | -0.14% | 0.63% | 0.73% | 2.95% | -0.89% | 7.71% | 3.98% | 0.17% | 1.06% | -0.17%
NCc1ccc(-n2c(-c3nonc3N)nc3cnccc32)cc1 | 90.5% | 82.9% | 92.9% | 56.2% | 87.9% | 43.4% | 81.4% | 55.5% | 91.4% | 10% | 36.2% | 5.32% | 11.7% | 5.18% | 17.3% | 3.68% | 28.2% | 5.3% | 7.27% | 6.07%
